# Screening results: PubChem BioAssay, The Scripps Research Institute Molecular Screening Center
# hgDAF12 agonist – hgDAF-12 agonism, primary luciferase screen; HEK293 GAL4-hgDAF12 UAS-luciferase reporter, agonist luminescence; normalized to butyrate control; activation, % at 6.8 µM; 370,000 compounds, 1.8% hits; AID 687014;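 active = activation above a cutoff set at the mean of all screened compounds plus 3 SD, cut at about 10% in these data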;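 also: 0% = DMSO wells and 100% = sodium butyrate wells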
# hcDAF-12 act – activates DAF-12 receptor from parasite H. contortus. HEK293 hcDAF-12 lit1-tk-luc reporter, luminescence; 0% DMSO, 100% Δ7-dafachronic acid. activation, % at 6.8 µM. 370,000 compounds, 1.4% hits;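 active = activation above the mean of all tested compounds plus 3 SD, cut at about 5.5% in these data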;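 also: 100% = response to 3 µM Δ7-dafachronic acid high control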
# DAX1 inh – DAX1 (NR0B1) inhibition, primary screen. HEK293T StAR-luciferase reporter, SF-1/DAX-1 repression relief. 370,000 compounds, 1.1% hits. inhibition, % at 6.8 µM;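 active = inhibition above the mean over all tested compounds plus 3 SD, cut at about 3.6% in these data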;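 also: 0% = DAX-1 cells with DMSO and 100% = cells lacking DAX-1 with DMSO; higher inhibition means more luminescence from relief of DAX-1 repression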
# ssDAF12 agonist – activates DAF-12 receptor from parasite S. stercoralis; HEK293 ssDAF-12/GRIP1 lit1-tk-luc reporter, luminescence; % of 3 µM dafachronic acid response; activation, % at 6.8 µM; 370,000 compounds, 1% hits;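 active = activation above the mean over all tested compounds plus 3 SD, cut at about 0.9% in these data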;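 also: 0% = DMSO-only wells and 100% = 3 µM delta7-dafachronic acid wells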
# SMARCA2 act – SMARCA2 function activation, primary screen; MG213 cells, MMTV-luciferase reporter, dexamethasone, overnight; activation, % at 9.1 µM; 370,000 compounds, 1% hits; AID 652017; in the data active = activation above about 7.8%;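 also: 0% = vehicle wells and 100% = reference activator wells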
# The depositor's hits bear a star; · = no result given. Sampled rows, rich in hits. Any-hit rate of the full collection: about 4.2%.
SMILES,hgDAF12 agonist,hcDAF-12 act,DAX1 inh,ssDAF12 agonist,SMARCA2 act
CC(C)CNS(=O)(=O)/C=C/c1cc2c(cc1CNC(=O)OC(C)(C)C)OCO2,-4,-4,0,-1,-2
COc1ccc(C2C=C(c3ccc(C)cc3)Nc3ncnn32)cc1 (stereo not drawn),11*,2,1,0,4
COc1ccc(/C=C/C(=O)Nc2cc(C)on2)cc1,9,2,2,-1,4
CC(=O)O[C@@H]1CCC[C@@]2(C(=O)N(Cc3ccccc3)c3ccc(-c4c(C)noc4C)cc32)[C@H]1NC(=O)CCc1ccccc1,-3,-2,-1,-1,-4
N/C(=N\C(=O)OCc1ccccc1)N(CC#CC1=CCCCC1)CC1CC1,4,1,0,-2,-3
Cc1cccc(NC(=S)N(CCN(C)C)Cc2cc3cccc(C)c3[nH]c2=O)c1,3,0,1,-2,-1
O=C1NC(=O)c2cc(NC(=O)C3CCCO3)ccc21 (stereo not drawn),4,1,0,-2,0
CCOC(=O)COc1ccc(Oc2nc(C)cc(OC)n2)nn1,2,2,1,0,7.8*
CC1=C2CCCC[C@@]23C2C(=O)N(C)C(=O)[C@@H]2ON3OC1 (stereo partly drawn),-2,-2,-1,-1,-1
Nc1[nH]c(C(=O)c2ccc(Cl)cc2)c(-c2ccc(Br)cc2)c1C(=O)NCc1ccc(Cl)cc1Cl,1,-2,1,-1,-3
Cc1cccc(-c2nc3ccccc3c(=O)[nH]2)c1,8,1,1,-1,1
COc1ccc(S[C@]2(C(=O)N3CCN(c4ncccn4)CC3)CC(=O)N(c3ccc(OC)cc3)[C@@H]2c2ccc(OC)cc2)cc1,-6,1,-1,-1,-3
CN(C(=O)COC(=O)CSc1ccc([N+](=O)[O-])cc1)C1CCS(=O)(=O)C1 (stereo not drawn),-1,0,-1,1.5*,-1
CC(C)(C)C1CCC(=NNC(=S)Nc2cccnc2)CC1 (stereo not drawn),0,-1,1,3.8*,2
Cc1ccc(NC(=O)c2cnccn2)cc1,7,4,3,-1,3
Cc1ccc(NC(=O)c2ccc3[nH]c(=O)c(=O)[nH]c3c2)nc1,3,4,0,0,-6
COc1cccc(/C=N/NC(=O)c2ccccc2NC(=O)c2ccco2)c1OC,0,0,-1,-1,-1
Cc1ccc2nc(-c3ccc(NC(=O)CSc4nnc(-c5ccccc5)n4Cc4ccco4)cc3)sc2c1,12*,1,2,-1,1
C=CCN1C(=O)c2[nH]nc(-c3ccccc3)c2C1c1ccc(C)cc1 (stereo not drawn),0,0,0,-1,-4
Cc1cccc(C(=O)O/N=C(\N)c2ccc(Br)cc2)c1,8,6.1*,1,-1,2
O=C1c2ccccc2C(=O)N1CN(C(=O)COc1ccc(Cl)cc1Cl)c1cccc(F)c1,2,5.9*,1,0,1
C/C(=C/c1[nH]c(N)[n+](CC2CC2)c1Cc1ccccc1)Cn1[nH]c(=O)n(-c2ccccc2)c1=O,-4,-2,-1,-2,-3
CC(C)(C)c1ccc(-c2nc(-c3ccncc3)no2)cc1,6,2,3.7*,0,-2
CC(C)C(=O)Nc1nnc(Cc2c[nH]c3ccccc23)s1,0,1,0,-2,1
CC1(C(=O)NCCc2ccccc2)Cc2c(-c3cccc(C(N)=O)c3)ccnc2O1 (stereo not drawn),3,-1,-2,-2,-4
SMILES,hgDAF12 agonist,hcDAF-12 act,DAX1 inh,ssDAF12 agonist,SMARCA2 act
Oc1ccc(-c2csc(-c3cccnc3)n2)cc1O,13*,0,1,0,0
Cc1cc(NC(=O)c2ccc(NS(=O)(=O)c3ccccc3F)cc2)no1,-1,0,1,-1,-4
Cn1c(CC(=O)Nc2ccc(F)cc2)c(Sc2ccccc2)c2ccccc21,0,6.5*,0,-1,-3
CCNC(=O)Nc1nc2ccccc2s1,13*,0,2,0,7
C[C@H]1[C@@H](OC(=O)NC2CCC2)CC[C@@]23CCCN2C(=O)CCC[C@@H]13,2,-3,·,-1,·
O=C(O)/C=C/C(=O)Nc1ccc2c(c1)C(=O)c1ccccc1C2=O,13*,5,2,0,5
O=C(O)c1cc2c(cn1)[nH]c1ccccc12,1,6.3*,0,0,-2
